Results filed as inconclusive are left out. Unmarked numbers belong to inactive results. Active and inactive are the calls of the source. Unless noted, the call rests on the fitted dose curve; in most records, active means well fitted curve in the direction sought with a large enough effect; inconclusive means small, poorly fitted or top-dose-only effect, or another doubt; inactive means no such curve, though single readings can be large; an effect the other way counts as inactive or inconclusive.

Experimental findings from PubChem BioAssay (NCATS) are described below.

Test [1] can be described thus: P-glycoprotein substrates identified in KB-8-5-11 adenocarcinoma cell line, qHTS therapeutic library screen (AID 1346987). Further: nearly all actives have a fitted effect of over 65% in size. Further: potency means the concentration at half of the fitted maximal effect. On activity change, negative = cytotoxicity: series mostly up to about 44 µM; on the % scale 0 is the no-effect control and ±100 the full control effect. An outline of the steps:
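Steps: plate 500 KB-8-5-11 cells/well in DMEM + 10% FCS (colchicine removed); pin compounds in dose-response; incubate 72 h, 37 degree C, 5% CO2; add CellTiter-Glo, 5 min; read luminescence.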

Test [2] can be described thus: qHTS assay for small molecule agonists of the antioxidant response element (ARE) signaling pathway measured by Nrf2-dependant transcriptional activity (AID 720636; active means well fitted curve in the direction sought with a large enough effect in the repeat runs; an effect the other way counts as inactive or inconclusive;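 further: HepG2 cells with an ARE-driven luciferase reporter; % of control where 0% means no effect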). An outline of the steps: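 We exposed ARE-luc HepG2 cells, seeded in assay medium with 1% dialyzed FBS and allowed 6 hr to adhere, to test compounds overnight (16 hr, 37 C) before measuring luciferase with ONE-Glo.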
For orientation: Quantitative high-throughput screening tests each substance at several concentrations.

Test [3] is described as follows: qHTS assay for small molecule antagonists of the retinoid-related orphan receptor gamma (ROR-gamma) signaling pathway - cell viability counter screen (AID 720652; active means well fitted curve in the direction sought with a large enough effect in the repeat runs; an effect the other way counts as inactive or inconclusive;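 further: series mostly up to about 92 µM; compound exposure lasted 16 hr before ATP read; on the % scale 0 is the no-effect control and ±100 the full control effect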). The gist of the method:
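Luminescence from CellTiter-Glo after 30 min at room temperature reported cellular ATP as the cytotoxicity measure. Cells were the CHO reporter line with doxycycline-induced ROR-gamma expression, exposed to compound for 16 hr at 37 C.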

Test [4] can be described thus: qHTS assay for small molecule agonists of the antioxidant response element (ARE) signaling pathway measured by Nrf2-dependant transcriptional activity - cell viability counter screen (AID 720653; active means well fitted curve in the direction sought with a large enough effect in the repeat runs; an effect the other way counts as inactive or inconclusive; further: on the % scale 0 is the no-effect control and ±100 the full control effect). The settings on record: ARE-bla HepG2 viability, CellTiter-Glo ATP luminescence, 16 h; stronger effect = lower value. An outline of the steps: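 Cytotoxicity counter screen: intracellular ATP quantified by CellTiter-Glo luminescence in the same ARE-bla HepG2 plates, after 16 h compound exposure and a 2 h beta-lactamase substrate step.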

The nature of test [5]: qHTS assay for cell viability of HEK293 cells (AID 743288). Further: on the % scale 0 is the no-effect control and ±100 the full control effect; nearly all actives have a fitted effect of over 50% in size. The settings on record: ATP luminescence (CellTiter-Glo), 18 h, stronger effect = lower value. An outline of the steps:
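Parental HEK293 cells, 2,000 per well, preincubated at least 5 h at 37 C, then exposed to compounds in DMSO for 18 h at 37 C. Viability by CellTiter-Glo ATP luminescence after 30 min at room temperature.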

Test [6] in a line: qHTS assay for cell viability of the p53RE-bla HCT-116 cell line (AID 743292). Further: on the % scale 0 is the no-effect control and ±100 the full control effect; nearly all actives have a fitted effect of over 55% in size. The gist of the method:
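In this qHTS counter-screen, metabolically competent p53RE-bla HCT-116 cells were counted via their ATP content. Compounds were applied for 16 h at 37 C and luciferase-coupled luminescence was measured.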

For the compound `O=C(O)C(O[C@@H]1O[C@H](CO[C@@H]2O[C@H](CO)[C@@H](O)[C@H](O)[C@H]2O)[C@@H](O)[C@H](O)[C@H]1O)c1ccccc1` (stereo partly drawn), in test [1], the Potency entry was “inactive”.

Consider `COc1cc(N)c(Cl)cc1C(=O)NC[C@@H]1CCN2CCC[C@@H]12`, for which, in test [1], the Potency result was “inactive”. Take `CC(=O)O[C@@H]1CC(C)=C2[C@H]1[C@H](C)CC[C@H]2/C=C(\C)C(=O)O`: the compound was called inactive in test [2], in test [3] and in test [6]. For the same compound, the max response in test [4] is -16.1%; in test [5], -5.49%. For `Cc1cccc(-c2[nH]c(Cc3cccc(C(N)=O)c3)nc2-c2ccc3nccnc3c2)n1`, the Potency entry in test [1] was “inactive”.

Regarding `C[C@@H]1O[C@@H](O[C@H]2[C@H](OC(=O)[C@]34CCC(C)(C)C[C@H]3C3=CCC5[C@@]6(C)C[C@H](O)[C@H](O[C@@H]7O[C@H](CO)[C@@H](O)[C@H](O)[C@H]7O)[C@@](C)(CO)C6[C@H](O)C[C@@]5(C)[C@]3(C)C[C@H]4O)OC[C@H](O)[C@@H]2O)[C@H](O)[C@H](O)[C@H]1O[C@@H]1OC[C@@H](O)[C@H](O[C@H]2OC[C@](O)(CO)[C@H]2O)[C@H]1O` (stereo partly drawn), the activity change, negative = cytotoxicity in test [1] is 4.28% [at 9.29 µM]. For the compound `CC(C)(C(=O)NCC(F)(F)C(F)(F)F)C(=O)NC1C(=O)Nc2ccccc2-c2ccccc21` (stereo not drawn), the Potency in test [1] is 4.61 µM (active). Take `NC[C@@](O)(c1ccc(Cl)cc1)c1ccc(-c2cn[nH]c2)cc1`: in test [1], the Potency was 9.2 µM (active). Same read-out and setting: the same measure for `O=C1NC(Cc2ccccc2)C(=O)N2CCCC12` (stereo not drawn): “inactive”; for `COC(=O)/C=C/C12COC(C)(C)C1C(O)C(OC(C)=O)C1(C)C2CCC2(C)C(c3ccoc3)OC(=O)C3OC321` (stereo not drawn): “inactive”.
